Measured values reported in PubChem BioAssay (Tox21).
“And” between values parts separate entries of the source, which are not always exact repeats. Equal entries are not always repeated. Records with an inconclusive call do not appear. Entries that show only a call come without a potency. The source holds several records for some structures; these can differ, active in one and inactive in another. The source made the active and inactive calls. Calls follow the shape of the dose curve; as a rule, active = well fitted activation curve with a large enough effect in the repeat runs; inconclusive = weak or mixed curves; inactive = flat fitted curve, though single readings scatter.

experiment: A CellTox Green Cytotoxicity Assay to monitor cytotoxicity in HEK293 cells - 40 hour (AID 1224871); settings: CellTox Green fluorescence; series mostly up to 76.8 µM; also: nearly all actives have a fitted effect of over 45% in size
Excerpt: National Center for Advancing Translational Sciences [NCATS]
NIH Chemical Genomics Center [NCGC]
U.S. Environmental Protection Agency [EPA]
National Institutes of Environmental Health Sciences [NIEHS]
National Toxicology Program [NTP]
Cell-based models are critical for drug discovery. Determining the natural cytotoxic effects resulting from test compounds is an essential research activity. A CellTox Green Cytotoxicity Assay to monitor cytotoxicity in real time of continues cell culture during 40 hours of the compound treatment was used to screen Tox21 10K library compounds in Hek293 cells. CellTox Green Cytotoxicity Assay is a nonlytic, homogeneous, biofluorescent method to measure cytotoxicity in cell culture after experimental manipulation. The assay system uses a proprietary asymmetric cyanine dye that is excluded from viable cells but preferentially stains the dead cell's DNA. […] Viable cells produce no appreciable increases in fluorescence. Therefore, the fluorescence signal produced by the binding interaction with dead cell DNA is proportional to cytotoxicity.
The mixture of Hek293 cell suspension and reagents were dispensed at 600cells/6 ul/well in 1536-well tissue culture treated black solid bottom plates using a Multidrop dispenser. After the assay plates were incubated at a 37 C/5% CO2 incubator for 5 hours, 23 nL of compounds dissolved in DMSO, positive and negative controls was transferred to the assay plate by a pintool work station. The plates were incubated at 37 C for 40 hours. The fluorescence intensity were measured at 0h, 8h, 16h, 24h, 32h and 40h time points using ViewLux plate reader during compound treatment.
Potency is read from the fitted curve at half-maximal effect.

SMILES | Potency
COP(=O)(NC(C)=O)SC (stereo not given) | inactive
CCOC(=O)c1ccccc1N | inactive
CCCCOCCOC(C)=O | inactive
NC(=O)CN1CCCC1=O | inactive
NN=C(N)N | inactive
CC1=C(C(=O)Nc2ccccc2)SCCO1 | inactive
O=C1Nc2ccc(Cl)cc2C(c2ccccc2)=NC1O (stereo not given) | inactive
CC1CC(=O)O1 (stereo not given) | inactive
CC(C)(O)C#N | inactive
CNC(=O)Oc1cccc2c1OC(C)(C)C2 | inactive
ClCc1ccccn1 | inactive
CCCCCCCCCCCCCl | inactive and 17.4 µM (active)
c1ccc2c(c1)Nc1ccccc1S2 | inactive
C[N+](C)(C)CC(=O)[O-] | inactive
CCOS(=O)(=O)OCC | inactive
Clc1ccc(C(Cl)(Cl)Cl)cc1 | inactive
C[N+](C)(C)C | inactive
[CH3][Sn]([Cl])([Cl])[Cl] | inactive
CC(C)Nc1nc(Cl)nc(NC(C)C)n1 | inactive
c1ccc(C2CO2)cc1 (stereo not given) | inactive

SMILES | Potency
CCCCC(C#N)(Cn1cncn1)c1ccc(Cl)cc1 (stereo not given) | inactive
S=c1[nH]c2ccccc2[nH]1 | inactive
CC(C)(c1ccccc1)c1ccc(O)cc1 | 24.3 µM (active) and 27.5 µM (active)
N#Cc1nn(-c2c(Cl)cc(C(F)(F)F)cc2Cl)c(N)c1S(=O)C(F)(F)F (stereo not given) | inactive
CC(C)=CC1C(C(=O)OCN2C(=O)C3=C(CCCC3)C2=O)C1(C)C (stereo not given) | inactive
CC(C)CON=O | inactive
Cc1cccc(N=Nc2ccc(N(C)C)cc2)c1 | inactive
C[C@]12CCC(=O)C=C1CC[C@@H]1[C@@H]2CC[C@@]2(C)[C@H]1CC[C@]2(C)O | 49.4 µM (active) and inactive
O=S(=O)(O)C(F)(F)C(F)(F)C(F)(F)C(F)(F)C(F)(F)C(F)(F)C(F)(F)C(F)(F)F | 33 µM (active) and inactive and 21.9 µM (active)
O=C(O)c1nn(Cc2ccc(Cl)cc2Cl)c2ccccc12 | inactive
Clc1cccc(Cl)c1 | inactive
N#CC(c1ccccc1)c1ccccc1 | inactive
Cc1cc(Cl)ccc1N=CN(C)C | inactive
CC(O)CN(CC(C)O)CC(C)O (stereo not given) | inactive
Brc1ccc(Br)cc1 | inactive
COP(=S)(OC)Oc1ccc(S(=O)(=O)N(C)C)cc1 | inactive
OCCOCCO | inactive
CNC(=O)CSP(=S)(OC)OC | inactive
CC(C)COC(=O)c1ccccc1C(=O)OCC(C)C | inactive
O=[N+]([O-])c1ccc(Cl)c([N+](=O)[O-])c1 | 14 µM (active) and 19.5 µM (active)
